Source: PubChem
The list is not random: actives were taken first. Their share in the collection is about 19%.
MCF10A rerep: inducers of DNA re-replication in MCF 10A breast cells; MCF 10A DNA re-replication, Hoechst nuclear intensity, 48 h; Potency, µM (top dose mostly 46.1 µM), most hits filed as activators; 350,000 compounds, 2.9% hits; AID 624296; also: nearly all actives have a fitted effect of over 50% in size
Chronic BCR inh: inhibitors of chronic active B-cell receptor signaling; ABC-DLBCL IkBa-CBG/CBR reporter, luminescence ratio, 4 h; Potency, µM (top dose mostly 46.1 µM), hits mostly inhibitors; 340,000 compounds, 0.05% hits; active = well fitted inhibition curve with a large enough effect in the signal ratio, with a control signal flat, not every such curve was filed as active; inconclusive = small, poorly fitted or top-dose-only effect, or effect the other way, or a change in a side signal; the % refers to the signal ratio
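Concentration-response series (up to 46 uM) were applied to TMD8 dual-reporter cells for 4 h at 37C with doxycycline. Green/red ratio, after filter-overlap correction, defined %Activity; red signal alone was normalised to basal cells and zero luminescence.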
IL-1B inflam inh: inhibitors of inflammasome signaling (IL-1 beta secretion) | THP-1 LPS/ATP IL-1B secretion, AlphaLISA, 16 h; active compounds read low | activity change, % at 57.5 µM | 360,000 compounds, 4.7% hits | AID 743279; in the data active = activity change below about -50%; inconclusive = mostly about -30% to -49%
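THP-1 cells pretreated 1 hr with compounds (up to 57.5 uM final), then stimulated with LPS (250 ng/mL final) plus ATP (1.25 mM final); secreted IL-1B measured by AlphaLISA after 16 hr, decreased signal indicating inhibition.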
DT40 TDP1 no CPT: qHTS for Inhibitors of human tyrosyl-DNA phosphodiesterase 1 (TDP1): qHTS in cells in absence of CPT | DT40 Tdp1-/- hTDP1 cells, no CPT, ATP luminescence, 48 h | Potency, µM (titrated, usually from 46.2 µM), usual class: inhibitors | 420,000 compounds, 15% hits | AID 686978, 2013; also: nearly all actives have a fitted effect of over 55% in size
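No-CPT arm: Tdp1-/-;hTDP1 DT40 cells (400/well) plus compounds, incubated ≥48 hr at 37 °C. Readout CellTiter-Glo luminescence.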
SW480 rereplic: inducers of DNA re-replication in SW480 colon cancer cells; SW480 DNA re-replication, Hoechst DNA content imaging, 48 h; Potency, µM (titrated, usually from 46.1 µM), most hits filed as activators; 340,000 compounds, 1.8% hits; AID 624297; also: nearly all actives have a fitted effect of over 55% in size
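Compounds, transferred as 23 nL by pin tool, were incubated with cells for 48 hr; DNA content per nucleus was then quantified by Hoechst staining and fluorescence plate imaging.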
DT40 TDP1 CPT: growth inhibition of DT40 Tdp1-/-;hTDP1 cells with camptothecin (screen for TDP1 inhibitors); Potency, µM (highest dose often 46.2 µM), usual class: inhibitors; AID 686979; 420,000 compounds, 12% hits; chicken DT40 Tdp1-/-;hTDP1 cells + 20 nM CPT, ATP luminescence, 48 h; also: nearly all actives have a fitted effect of over 55% in size
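Chicken DT40 Tdp1-/- cells complemented with human TDP1, 400 cells/well, exposed to compounds plus 20 nM camptothecin for at least 48 h at 37 C; viability read as ATP content by CellTiter-Glo luminescence.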
A number is an active result; i = inactive; ? = inconclusive; nt = no result given; [ ] = remark or other dose. Unless noted, calls follow the shape of the dose curve; as a rule, active = well fitted curve in the direction sought with a large enough effect; inconclusive = small, poorly fitted or top-dose-only effect, or another doubt; inactive = no such curve, though single readings can be large; an effect the other way counts as inactive or inconclusive.

SMILES	MCF10A rerep	Chronic BCR inh	IL-1B inflam inh	DT40 TDP1 no CPT	SW480 rereplic	DT40 TDP1 CPT
CCOc1ccc2nc(NC(=O)c3ccccn3)sc2c1	?	?	-97.9	0.651µM	?	0.82µM
CCOC(=O)CSc1nc(=O)n2cc(C)ccc2n1	i	i	i	i	i	i
COc1ccc(Cl)cc1NC(=O)CCS(=O)(=O)c1nc(-c2cccs2)cc(C(F)(F)F)n1	nt	nt	nt	3.3µM	nt	4.6µM
CCCCn1nc(C(=O)NCC(c2cccs2)N2CCOCC2)c2ccccc2c1=O (centres undefined)	i	?	i	21µM	i	?
COc1ccccc1/C=C/C(=O)/C=C/c1ccccc1O	10µM	?	-98	2.9µM	?	2.9µM
COc1ccc(C(CNC(=O)c2oc3ccc(F)cc3c2C)N2CCCCC2)cc1 (centres undefined)	i	i	?	?	?	?
COc1ccc(N)cc1C#N	i	i	i	i	i	?
Cn1c(CC(=O)Nc2ccccc2)cc2ccccc21	i	i	i	?	i	7.3µM
O=c1[nH]c(COc2ccc(Br)cc2Cl)nc2ccccc12	?	i	i	?	i	21µM
O=C1OC(c2ccc(O)cc2)(c2ccc(O)cc2)c2ccccc21	?	?	i	?	?	?
CC1CC(C)CN(c2ncc3c(n2)CC(c2ccccc2Cl)CC3=O)C1 (centres undefined)	?	?	i	21µM	i	?
COC(=O)Cc1[nH]n(-c2nc3ccccc3s2)c(=O)c1C(C)=Nc1ccc(Cl)cc1	i	?	i	21µM	i	10µM
CC(C)(C)c1cc(NCc2ccccn2)n2ncc(-c3ccc(Cl)cc3)c2n1	i	i	i	16µM	i	?
Cc1cc(C)cc(-n2c(O)c(C=NC3CCS(=O)(=O)C3)c3ccccc3c2=O)c1 (centres undefined)	?	i	i	?	i	16.4µM
COC(=O)c1ccccc1NC(=O)Cn1c(=O)n(-c2ccc(C)cc2)c(=O)c2ccccc21	nt	nt	nt	0.92µM	nt	0.82µM
Cc1noc(C)c1COC(=O)c1csc2c1CCC(C)C2 (centres undefined)	?	?	i	i	i	i
CCCCN1C(=O)c2ccc(C(=O)Nc3cccc(C)c3C)cc2C1=O	i	i	i	i	i	i
Cc1cc2oc(=O)c(CC(=O)NCCCN(C)C)c(C)c2c2occ(C(C)(C)C)c12	?	?	-98	?	9.2µM	?
CC(C)NC(=S)N/N=C/c1c[nH]c2ccccc12	i	?	i	3.66µM	i	4.61µM
COc1ccccc1-c1nn2c(-c3ccc(C(C)(C)C)cc3)nnc2s1	nt	i	nt	nt	nt	nt
O=C(CC1CCCC1)Nc1ccc(Cl)c(S(=O)(=O)N2CCOCC2)c1	?	i	i	16.4µM	?	?
Cc1cc(Cl)ccc1C(=O)C1CCCN(C(=O)c2ccsc2)C1 (centres undefined)	i	nt	i	?	i	?
CN(Cc1nccn1C)C(=O)C1CCC(=O)N(CCc2ccc(Cl)cc2)C1 (centres undefined)	i	i	i	i	i	i
Cc1ccc(Nc2nnc(SCC(=O)c3ccc(Br)s3)s2)c(C)c1	i	i	?	?	i	i
Cc1ccc(-c2nc(NC(=O)CSc3nnc4scc(-c5ccccc5)n34)ns2)cc1	i	i	i	20.6µM	i	18.4µM
SMILES	MCF10A rerep	Chronic BCR inh	IL-1B inflam inh	DT40 TDP1 no CPT	SW480 rereplic	DT40 TDP1 CPT
CCOc1ccc(NC(=O)c2ccc(OCC3CCCO3)cc2)cc1S(=O)(=O)N(CC)CC (centres undefined)	i	i	i	?	i	i
COc1cc(NC(=O)c2ccc(-c3ccc(F)c(F)c3)c3ccoc23)cc(OC)c1OC	nt	nt	i	4.1µM	nt	4.1µM
CCN(C)C1CN(Cc2cn(Cc3cccc(C(F)(F)F)c3)nn2)S(=O)(=O)C1 (centres undefined)	nt	nt	i	i	nt	i
COc1ccc(C(=O)N2CCN(c3ccccc3Cl)CC2)cc1S(=O)(=O)NC1CC1	i	i	i	4.1µM	i	?
COc1ccc(C(=O)O/N=C/c2ccc(S(=O)(=O)c3ccc(Cl)cc3)nc2)cc1	i	nt	i	i	i	i
COc1ccc(C(=O)CNc2ccc(C)cc2C)cc1	i	?	i	?	i	i
CC(=O)N1CCC[C@H]1C(=O)NCC1Cc2cc(-c3cnccn3)cc(Cl)c2O1 (some centres undefined)	nt	nt	nt	i	nt	i
CN(CC(=O)Nc1ccc(Cl)cc1)CC(=O)Nc1cc(Cl)ccc1C#N	?	i	-84	23µM	i	?
COc1ccccc1Nc1nn2c(=O)c3ccc(C(=O)N4CCCC(C)C4)cc3nc2s1 (centres undefined)	?	i	i	23µM	i	12µM
Clc1ccc(-n2nnnc2Sc2ncnc3sccc23)cc1	10.3µM	nt	-120.5	1.84µM	6.51µM	2.31µM
Cc1ccc(S(=O)(=O)N2CCC[C@H]2C(=O)Nc2ccc(F)cc2C)cc1	i	i	i	i	i	?
Cc1cn([C@H]2C[C@H](O)[C@@H](CNCc3cnc(N4CCOCC4)s3)O2)c(=O)[nH]c1=O	nt	nt	i	i	nt	i
CC(C)C[C@H]1CNC(=S)N1C[C@H]1CCCN1C[C@H](CC(C)C)N1C[C@H](Cc2ccccc2)N(CCc2ccccc2)C1=S	nt	nt	?	21µM	nt	?
Cc1cc(-c2ccc(C)c(S(=O)(=O)NCC3CCN(Cc4ccccc4F)CC3)c2)on1	?	i	?	23µM	?	18µM
CCCNCC(O)Cn1c2ccccc2n2c(=O)cc(C)c(C#N)c12 (centres undefined)	i	i	i	?	i	?
CCOc1ccc(NC(=O)c2cc3c(=O)n4cccc(C)c4nc3s2)cc1	nt	nt	nt	i	nt	i
CCCCN(C(=O)c1[nH]c(C)c(C(=O)OCC)c1C)c1c(N)n(CCCC)c(=O)[nH]c1=O	i	i	i	i	i	i
Cc1ccc(C(=O)Nc2ccncc2)cc1[N+](=O)[O-]	i	i	-55	0.73µM	i	?
COc1ccc(CNC(=O)Nc2cn(CC(C)C)c(=O)c3ccccc23)c(OC)c1	nt	nt	nt	?	nt	i
Cc1ccc(COn2c(-c3ccc(Cl)cc3Cl)nc3ncccc32)cc1	?	?	i	?	i	?
O=C(c1ccccc1Cc1ccccc1)N1CCN(S(=O)(=O)c2ccccc2Br)CC1	?	?	-61.4	?	i	?
CCN(CCCNC(=O)C1CCN(S(=O)(=O)CC)CC1)c1ccccc1	2.9µM	i	i	i	i	i
CC1CCCN(C(=O)COC(=O)c2ccc3[nH]c4c(c3c2)CCCC4)C1 (centres undefined)	i	i	i	23µM	i	?
Cc1cc(-c2ccccc2)n2nc(N)nc2n1	?	?	i	i	i	i
CCOC(=O)c1c(NC(=O)C2c3ccccc3Oc3ccccc32)sc(C)c1C	nt	nt	nt	21µM	nt	?
